Source: publication PMC7826789 (International Journal of Molecular Sciences, 2021)

How the values were obtained:
Conditions in all cases: Compound Concentration (nM):1000
[1] = system: TBK1
[2] = system: TEC
[3] = system: TESK1
[4] = system: TGFBR1
[5] = system: TGFBR2
[6] = system: TIE1
[7] = system: T1, TIE2
T1 construct: gene TEK

[8] = system: TLK1
[9] = system: TLK2
[10] = system: TNIK
[11] = system: TNK1
[12] = system: TNK2
[13] = system: TNNI3K
[14] = system: T2, TRKA
T2 construct: gene NTRK1

[15] = system: T3, TRKB
T3 construct: gene NTRK2

[16] = system: T4, TRKC
T4 construct: gene NTRK3

[17] = system: TRPM6
[18] = system: TSSK1B
[19] = system: TSSK3
[20] = system: TTK
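Note: KINOMEscan scanMAX binding as percent activity remaining versus control; lower means stronger binding.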

SMILES | Percent Control [1] | Percent Control [2] | Percent Control [3] | Percent Control [4] | Percent Control [5] | Percent Control [6] | Percent Control [7] | Percent Control [8] | Percent Control [9] | Percent Control [10] | Percent Control [11] | Percent Control [12] | Percent Control [13] | Percent Control [14] | Percent Control [15] | Percent Control [16] | Percent Control [17] | Percent Control [18] | Percent Control [19] | Percent Control [20]
NS(=O)(=O)c1ccc(N/N=C2\C(=O)Nc3ccc(C(=O)NCCc4c[nH]cn4)cc32)cc1 [GW300660X] | 72% | 100% | 100% | 100% | 100% | 100% | 100% | 100% | 100% | 100% | 100% | 100% | 92% | 20% | 52% | 57% | 100% | 100% | 100% | 11%
COc1ccc(COc2ccc(Cc3cnc(N)nc3N)cc2OC)cc1 [GW632580X] | 99% | 100% | 99% | 100% | 100% | 100% | 100% | 92% | 100% | 100% | 73% | 77% | 90% | 4.2% | 0.9% | – | 89% | 100% | 83% | 85%
COc1cc(C)c(N(C)C(=O)CN(C)C)cc1Nc1nc(Nc2cccc(F)c2C(N)=O)c2cc[nH]c2n1 [GSK2219385] | 69% | 100% | 92% | 100% | 100% | 82% | 100% | 85% | 100% | 98% | 83% | 100% | 100% | 87% | 100% | 100% | 100% | 100% | 100% | 71%
C/C(Nc1ccc(S(N)(=O)=O)cc1)=C1/C(=O)Nc2ccccc21 [GW335962X] | 75% | 100% | 100% | 88% | 100% | 100% | 100% | 94% | 65% | 18% | 100% | 100% | 69% | 7.9% | 25% | 42% | 84% | 100% | 75% | 12%
Cl.c1ccc(Cc2nc3ccc(Nc4ncnc5ccccc45)cc3[nH]2)cc1 [GR269666A] | 100% | 100% | 100% | 100% | 100% | 100% | 100% | 100% | 100% | 100% | 100% | 100% | 84% | 100% | 92% | 100% | 97% | 70% | 100% | 51%
CN(C)CCNC(=O)Nc1ccc(N(C)c2ccnc(Nc3ccc(CS(C)(=O)=O)cc3)n2)cc1.Cl [GW830900A] | 98% | 82% | 100% | 100% | 75% | 72% | 100% | 89% | 100% | 49% | 39% | 75% | 97% | 16% | 34% | 57% | 100% | 100% | 83% | 68%
COc1ccc2[nH]c3c4[nH]c5ccc(OC)cc5c4c4c(c3c2c1)C(=O)NC4=O [GW296115X] | 59% | 88% | 90% | 100% | 100% | 100% | 100% | 100% | 95% | 3% | 29% | 69% | 90% | 40% | 59% | 47% | 79% | 89% | 89% | 50%
CCS(=O)(=O)c1ccc(OC)c(Nc2ncc(-c3cccc(F)c3)o2)c1 [GW621970X] | 100% | 100% | 89% | 100% | 52% | 69% | 100% | 100% | 86% | 82% | 38% | 90% | 66% | 11% | 30% | 48% | 88% | 100% | 100% | 100%
COc1ccccc1-c1cc(/C=C2\C(=O)Nc3ncc(Br)cc32)cc(Br)c1O [GW442130X] | 100% | 100% | 100% | 100% | 87% | 100% | 95% | 100% | 100% | 71% | 97% | 100% | 100% | 7.2% | 22% | 44% | 100% | 75% | 97% | 97%
Cc1cc(O)cc(C)c1/C=C/c1cncc(C(N)=O)c1 [GW435821X] | 100% | 100% | 100% | 84% | 81% | 100% | 100% | 100% | 100% | 100% | 100% | 100% | 67% | 98% | 94% | 100% | 100% | 100% | 100% | 90%
